The text below walks through data of PubChem BioAssay (NCI).

This is part of a sample that, as a whole, favours compounds with a hit. Of some 83,000 tested, about 20% had one in any assay.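 Plates (96-well) were seeded with cells, treated with compound at one concentration, and incubated for 48 hours before percent growth was determined.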 Values without a mark were called inactive. Calls of active or inactive are those of the source. The calls were made as follows: active = growth percent below 10; inactive = the rest.

Experiment in all cases: NCI-60 one-dose screen, 48 h (100 = growth as untreated, 0 = no growth, -100 = all killed)
Details in all cases: 10 µM unless noted

The subject of experiment [1] is NCI-H23 lung.
Experiment [2] has as its system NCI-H226 lung.
For experiment [3], the system named is NCI-H322M lung.
For experiment [4], the system named is HOP-62 NSCLC.
In experiment [5] the test system is NCI-H460 lung.
Experiment [6] deals with HOP-92 NSCLC.
Experiment [7] relates to NCI-H522 lung.
For experiment [8], the system named is A549/ATCC NSCLC.
In experiment [9] the test system is 786-0 renal.
The test system of experiment [10] is COLO 205 colon.

Regarding `Oc1cc(Nc2ccnc3cc(Cl)ccc23)c2ncccc2c1`, the growth in experiment [1] is 73.8%; in [2], 91%; in experiment [3], 99.7%; in experiment [4] it was 74.4%; in [5] it was 75.5%; in experiment [6], 39.3%. Further, the growth was 76.7% in [7], 84.2% in [8], 106% in experiment [9] and 96.4% in experiment [10].
`C=CC1=C(C)C2=NC1=CC1=NC(=CC3=C(C)C4=C(O)C(C(=O)O)C(=C5NC(=C2)C(C)C5CCC(=O)O)C4=N3)C(CC)=C1C` (stereo not given): the growth in experiment [1] is 107%; in [2], 97.5%; in [3] it was 112%; in [4], 121%; in experiment [5], 107%; in [6], 108%. The growth was 116% in experiment [7], 94.6% in experiment [8], 113% in experiment [9] and 114% in experiment [10].
As for `Cc1ccc(S(=O)(=O)Oc2ccc(Br)cc2Br)cc1`, the growth in experiment [1] is 88%; in experiment [2], 85.5%; in [3] it was 91.2%; in experiment [4], 76.6%; in experiment [5] it was 97.2%; in experiment [6], 82.3%. Moreover, the growth in [7] was 82.1%; in experiment [8], 64%; in [9], 86.6%; in [10], 63.9%.
`Cc1cccc(C[C@H](NC(=O)Nc2ccc(C)cc2F)C(=O)N[C@@H]2C(=O)N3C[C@H](O)C[C@H]3C(=O)N3CCN(C)C[C@H]3C(=O)N[C@@H](C)C(=O)N3C[C@H](C)C[C@H]3C(=O)O[C@H]2C)c1`: the growth is 38.1% in [1]; 53.9% in [2]; 73.3% in [3]; 57.9% in [4]; 42.5% in [5]; 38.9% in experiment [6]. Moreover, the growth in [7] is 38%; in experiment [8] it was 43.5%; in [9], 84.2%; in [10], 12.4%.
On to `CC1(C)CC[C@]2(C(=O)O)CC[C@]3(C)C(=CC[C@@H]4[C@@]5(C)C/C(=C/c6cccnc6)[C@H](O)C(C)(C)[C@@H]5CC[C@]43C)[C@@H]2C1`, for which the growth was 6.1% [100 µM] (active) in experiment [1]; -23% [100 µM] (active) in experiment [2]; -17% [100 µM] (active) in experiment [3]; -2.51% [100 µM] (active) in [4]; -16.7% [100 µM] (active) in experiment [5]; -21.8% [100 µM] (active) in experiment [6]. In addition, the growth was -8.98% [100 µM] (active) in [7], 5.82% [100 µM] (active) in experiment [8], 5.39% [100 µM] (active) in experiment [9] and -73% [100 µM] (active) in experiment [10].
On to `Cc1ccc(S(=O)(=O)N/N=C2\CC3CCC2(C)C3(C)C)cc1` (stereo not given), for which the growth in experiment [1] is 237%; in experiment [2], 96.9%; in experiment [3] it was 116%; in experiment [4], 103%; in experiment [5], 108%; in experiment [6], 95.6%. In addition, the growth in experiment [7] is 63.1%; in experiment [8], 81.8%; in [9] it was 103%; in [10], 113%.
Regarding `COc1cc(NCc2ccccc2O)c2ncccc2c1`, the growth is 97.7% in experiment [1]; 104% in experiment [2]; 90.7% in experiment [3]; 83.5% in experiment [4]; 97.3% in experiment [5]; 81.1% in experiment [6]. The growth in [7] was 88.3%; in experiment [8] it was 110%; in [9], 69.5%; in experiment [10], 96.9%.
Turning to `CC(C)c1ccc(C(=O)Nc2nc3ccc(O)cc3s2)cc1`, the growth in [1] was 51.4%; in experiment [2], 66.6%; in [3], 62.2%; in experiment [4] it was 93.1%; in experiment [5], 3.97% (active); in experiment [6] it was 50%. Moreover, the growth is 39.6% in experiment [7], 33.5% in [8], 0.538% (active) in experiment [9] and 33% in experiment [10].
Regarding `CCOc1cccc2c(NC(C)CCCN(CC)CC)c(C)cnc12` (stereo not given), the growth in experiment [1] is 110%; in experiment [2] it was 103%; in [3], 91.8%; in experiment [4] it was 98.9%; in experiment [5], 110%; in [6] it was 97%. In addition, the growth in [7] was 94.7%; in experiment [8], 91.4%; in experiment [9], 103%; in [10], 77.1%.
Take `CCN(CC)c1ccc2cc(NC(=O)OCCNC(=O)CCNC(=O)[C@H](CC(C)C)NC(=O)C(C)(C)NC(=O)C(C)(C)NC(=O)[C@H](CC(C)C)NC(=O)CCNC(=O)C(C)(C)NC(=O)[C@H](CC(C)C)NC(=O)CCNC(=O)[C@@](C)(CC)NC(=O)[C@H](C)NC(=O)CCNC(=O)C(C)(C)NC(=O)[C@H](C)NC(=O)[C@@H]3CCCN3C(=O)[C@@](C)(CC)NC(=O)[C@H](Cc3ccccc3)NC(=O)C3CCCN3C(=O)C(C)(C)NC(=O)C3CCCN3C(=O)C(C)(C)NC(C)=O)c(=O)oc2c1` (stereo not given in full): the growth in [1] was -85.9% (active); in experiment [2] it was -65.9% (active); in experiment [3] it was -80.3% (active); in experiment [4] it was -86.7% (active); in [5] it was -76.9% (active); in [6] it was -95.8% (active). The growth is -82.3% (active) in [7], -76% (active) in experiment [8], -94.8% (active) in experiment [9] and -81.1% (active) in experiment [10].
In the case of `CN(Cc1cccc(C(F)(F)F)c1)C(=O)[C@@H](CC(=O)N1CCC(N2CCCCC2)CC1)N1C(=O)[C@@H](N2C(=O)OC[C@@H]2c2ccccc2)[C@H]1/C=C/c1ccccc1`, the growth in experiment [1] was 93.9%; in experiment [2], 85.1%; in experiment [3], 93.5%; in experiment [4], 81.2%; in [5] it was 89%; in [6] it was 58.7%. Further, the growth in experiment [7] is 96.1%; in experiment [8] it was 80.6%; in [9], 75.4%; in [10], 72.2%.
As to `Cn1cc(-c2nnc(-c3cn(C)c4ncc(Br)cc34)s2)c2cc(Br)ccc21`, the growth in [1] is 99.5%; in experiment [2], 91.8%; in experiment [3], 89.8%; in experiment [4], 93.1%; in [5], 99.4%; in experiment [6], 57.2%. The growth in experiment [7] is 94.2%; in experiment [8] it was 94.4%; in experiment [9] it was 93.5%; in experiment [10] it was 105%.
As to `Cc1cc(N2CCCCCC2)nc(N2CCN(CC(=O)Nc3ccc4c(ccn4Cc4ccccc4)c3)CC2)n1`, the growth in experiment [1] was 48.3%; in experiment [2], 53.5%; in experiment [3] it was 80.7%; in [4] it was 54.1%; in experiment [5], 36.7%; in experiment [6], 8.3% (active). Further, the growth in experiment [7] was 55%; in [8] it was 46.8%; in experiment [9], 39%; in experiment [10], 31.2%.
Take `O=C(C[n+]1ccn(CC(OCc2ccc(Cl)cc2Cl)c2ccc(Cl)cc2Cl)c1)c1ccc(F)cc1` (stereo not given): the growth in experiment [1] is -87.8% (active); in [2], -76.4% (active); in experiment [3], -89.3% (active); in [4] it was -91.3% (active); in [5], -86.1% (active); in experiment [6], -87.5% (active). Further, the growth was -82.2% (active) in experiment [7], 29.9% in [8], -94.3% (active) in experiment [9] and -84.8% (active) in [10].
For the compound `C#C[C@]1(O)CC[C@H]2[C@@H]3CC=C4c5nc(Nc6ccc(OC)cc6OC)sc5CC[C@]4(C)[C@H]3CC[C@@]21C`, the growth in experiment [1] is 34.6%; in experiment [2] it was 24.2%; in [3], 37%; in experiment [4], -11.5% (active); in [5], 12.4%; in experiment [6], 10.4%. Also, the growth is 23% in [7], 9.68% (active) in experiment [8], -54.7% (active) in experiment [9] and -43.2% (active) in [10].
`Nc1nc(Cl)c2ncn(Cc3cc4c(cc3I)OCO4)c2n1`: the growth is 75.2% in experiment [1]; 85.8% in [2]; 65.4% in experiment [3]; 36.1% in [4]; 18% in experiment [5]; 82.4% in [6]. The growth in experiment [7] is 14.7%; in experiment [8], 45.6%; in experiment [9], 44.4%; in [10] it was 21.1%.
Turning to `O=c1c2c3c(sc2n2cnnc2n1Cc1ccccc1)CCCC3`, the growth in experiment [1] is 100%; in experiment [2], 85%; in experiment [3] it was 104%; in [4], 119%; in experiment [5], 97.7%; in experiment [6], 89.8%. Besides, the growth is 79.2% in experiment [7], 91.7% in [8], 100% in experiment [9] and 83.3% in experiment [10].
As for `c1cc2ccc3cc2cc1CNCCN1CCNCc2ccc4ccc(cc4c2)CNCCN(CCNC3)CCNCc2ccc3ccc(cc3c2)CNCC1`, the growth was -7% (active) in experiment [1]; 6.46% (active) in experiment [2]; 56.3% in experiment [3]; 60.3% in [4]; 16.1% in experiment [5]; -17.9% (active) in experiment [6]. The growth in experiment [7] is 0.768% (active); in [8], 2.2% (active); in experiment [9], 89.7%; in [10], -32.7% (active).
On to `O=C(OCc1ccc2c(Cl)cc(Cl)c(O)c2n1)N1CCNCC1`, for which the growth in [1] was 47.1%; in [2], 42.2%; in [3], 47.1%; in experiment [4] it was 22.9%; in experiment [5], 15.4%; in experiment [6], 44.9%. Also, the growth is 42.4% in experiment [7], 17.3% in experiment [8], 61.1% in experiment [9] and 54.3% in experiment [10].
With `COc1ccc2nc3c(cc2c1)C(=O)CC(c1ccccc1)C3` (stereo not given), the growth in experiment [1] is 47.5%; in experiment [2], 26.5%; in experiment [3] it was 37.8%; in experiment [4], 39.2%; in experiment [5], 8.79% (active); in experiment [6], 61.6%. Also, the growth in experiment [7] was 15.4%; in experiment [8] it was 34.8%; in [9], 52.8%; in experiment [10], 1.93% (active).
Turning to `O=C(Nc1cccc(C2=NCCN2)c1)c1cccc(C(=O)Nc2cccc(C3=NCCN3)c2)c1`, the growth in experiment [1] is 95.4%; in experiment [2] it was 90.5%; in [3], 92.4%; in experiment [4], 97.1%; in [5] it was 102%; in experiment [6] it was 101%. The growth is 94.1% in [7], 102% in experiment [8], 103% in [9] and 99.8% in [10].
Turning to `CCOC(=O)c1c[nH]n2c(=S)ncnc12`, the growth is 97.4% in [1]; 97.4% in [2]; 110% in experiment [3]; 89.8% in experiment [4]; 115% in [5]; 113% in experiment [6]. Besides, the growth was 96.8% in experiment [7], 106% in experiment [8], 95.8% in experiment [9] and 100% in [10].
For the compound `CC(=O)Nc1ccc(C=Nc2ccc3ccccc3c2)cc1`, the growth in experiment [1] was 105%; in experiment [2], 100%; in experiment [3], 111%; in [4], 114%; in experiment [5], 111%; in [6] it was 81.6%. Further, the growth is 13.5% in experiment [7], 106% in [8], 106% in [9] and 115% in experiment [10].
`COc1ccc2c(c1)C(C)Cc1c(Cl)nc(C)nc1N2C` (stereo not given): the growth in experiment [1] is 25.8%; in experiment [2], 38.6%; in [3], 58.8%; in [4], 29.4%; in [5], 12.3%; in experiment [6], 41.7%. Further, the growth in experiment [7] is -17% (active); in experiment [8], 21.8%; in [9], 38.2%; in [10], -20.9% (active).
